Screens as filed in PubChem BioAssay.
Shown are actives, neighbours in structure and some others; about 0.61% of the full set was active somewhere.
Yp Topo-I inh: blocks Yersinia pestis topoisomerase I activity | Y. pestis Topo-I cleavage product accumulation, plate reader | 360,000 compounds, 0.064% hits | activity, % at 10 µM; in the data active means activity above about 50%, passing the limit was not always enough
TcdB GH inh: TcdB glycohydrolase inhibition; P18177; TcdB glycohydrolase enzymatic assay, plate reader; inhibition, % at 9.99 µM; 350,000 compounds, 0.24% hits; in the data active means inhibition above about 10%
FadD28 FP inh: blocks FadD28 binding to the bisubstrate probe | fluorescence polarization | inhibition, % at 12.5 µM | AID 588549 | 360,000 compounds, 0.22% hits; in the data active means inhibition above about 8.5%, passing the limit was not always enough
Mtb BioA inh: BioA (M. tuberculosis) enzyme inhibition | purified M. tuberculosis BioA enzyme, plate reader | 360,000 compounds, 0.096% hits | inhibition, % at 9.99 µM; in the data active means inhibition above about 40%
Vc quorum ag-1: induces V. cholerae light production without autoinducers. V. cholerae BH1578 lux reporter, luminescence, 6 h. activation, % at 18.7 µM. 350,000 compounds, 0.16% hits; in the data active means activation mostly above about 9.7%, no sharp cut-off
Vc quorum ag-2: quorum light induction in BH1578 reporter strain | shares compounds with Vc quorum ag-1 | V. cholerae BH1578 lux reporter, luminescence, 6 h | activation, % at 50 µM | 620 tested, under 10 active; call rule not given here
Active calls of the source: *; i = inactive; nt = no result given.

SMILES	Yp Topo-I inh	TcdB GH inh	FadD28 FP inh	Mtb BioA inh	Vc quorum ag-1	Vc quorum ag-2
COC1=C/C(=C/c2c(N)n3nc(-c4ccc(C)cc4)sc3nc2=O)C=CC1=O	-8	0	1	nt	0	nt
COc1ccc(NS(=O)(=O)c2cccc(C(=O)N3CCCC(C)C3)c2)cc1 (stereo not given)	-1	2	-2	0	19	0
CN1c2ccc(-c3ccccc3F)cc2[C@@H]2[C@@H](CCN2C(=O)NC2CCCC2)[C@@H]1CO	nt	nt	nt	-1	nt	nt
Cc1ccc(OCCC(=O)Nc2ccc3c(c2)OCO3)cc1	-4	3	-2	-1	-1	nt
COc1ccc(-c2nnc3c4ccccc4c(C)nn23)cc1	2	nt	-1	1	12	2
CCCNC(=O)C[C@@H]1CC[C@H]2[C@H](COc3ccc(NC(=O)c4cccc(C(F)(F)F)c4)cc3C(=O)N2C)O1	nt	-1	nt	1	nt	nt
Cc1ccc(C(=O)OCC(=O)NCCNC(=O)COC(=O)c2ccc(C)s2)s1	1	1	0	0	12	0
Cc1noc(C)c1S(=O)(=O)Nc1ccc2c(c1)C(=O)N([C@H](C)CO)C[C@H](C)[C@@H](CN(C)Cc1ccc(C(=O)O)cc1)O2	6	-1	1	0	20	0
Cc1cc(Oc2ccc(C#N)cc2)nc(N2CCOCC2)n1	5	nt	0	-1	25*	0
Cc1ccc(NC(=O)c2cc3ccccc3o2)cc1S(=O)(=O)N(C)C	4	nt	-2	3	-3	nt
COc1ccc(S(=O)(=O)N2CCCC(C(=O)NCc3ccncc3)C2)cc1 (stereo not given)	-7	nt	-4	0	32*	0
COc1cc(OC)c(C(=O)Nc2cc(Cl)ccc2-n2cncn2)cc1OC	-3	2	-4	-1	-1	nt
C[C@@H]1CN([C@@H](C)CO)C(=O)Cc2cc(N(C)C)ccc2O[C@H]1CN(C)Cc1ccc(Cl)c(Cl)c1	nt	-6	nt	2	nt	nt
Cc1nc(=O)c(-c2ccccc2)c(C)n1CCCCCC(=O)O	0	nt	0	0	17*	0
COc1cc(SC)ccc1C(=O)OCC(=O)NCC(C)C	0	1	0	nt	67*	430
c1cn2cc(CN3CCOCC3)nc2s1	4	nt	2	1	12	0
CCn1c(O)c(N=Nc2ccc(Cl)c(C(=O)O)c2)c2ccccc21	4	0	1	1	0	nt
Nc1nc(CN2CCOCC2)cs1	7	nt	0	-1	i	nt
O=C(COC(=O)CNC(=O)c1ccco1)NCCN1C(=O)CSC1=O	0	nt	-1	-2	12	2
Cc1nc2ccc(C(=O)OCC(=O)N(C)c3ccccc3)cc2nc1C	0	0	0	0	14	0
Cc1ccc(OCCC(=O)OCC(=O)Nc2ccc3c(c2)OCO3)cc1	0	1	-3	-1	14	0
Cc1ccc(Oc2ccc(Cl)cc2NC(=O)c2cnccn2)cc1	-15	nt	-1	-4	17*	0
CCCOC(=O)c1ccc(NC(=O)C2CCCO2)cc1 (stereo not given)	-5	nt	-3	-1	17*	0
COCCN(C(=O)C1CCC1)c1nnc(-c2cccnc2)s1	7	nt	0	-3	14	0
COc1ccc2[nH]c(=O)c(CN(C(=O)c3cccnc3)c3ccc(C)cc3)cc2c1	9	nt	-1	-1	18	0
SMILES	Yp Topo-I inh	TcdB GH inh	FadD28 FP inh	Mtb BioA inh	Vc quorum ag-1	Vc quorum ag-2
Cn1c(Cn2cnc(Cl)c2Cl)nc2ccccc21	-3	nt	-1	2	17*	0
COC(=O)C(CC#Cc1ccc2c(c1)[C@]1(C(=O)N2)[C@H](c2ccc(OCCO)cc2)N2[C@H](c3ccccc3)[C@H](c3ccccc3)OC(=O)[C@H]2[C@@H]1C(=O)N1CCc2cc(OC)c(OC)cc2C1)C(=O)OC	nt	-1	nt	-2	nt	nt
CC(C)CCn1c(=O)c2ccccc2n2c(=S)[nH]nc12	2	-1	-3	0	0	nt
CCCC(=O)NC1CCCc2c1cnn2-c1ccc(C)c(C)c1 (stereo not given)	5	0	0	0	23	0
CC(=O)c1cccc(NC(=O)CSc2nc(=O)n(CCN3CCOCC3)c3c2CCCC3)c1	9	1	-2	14	12	1
COC(=O)c1c(-c2ccc(Br)cc2)noc1N	5	nt	-3	-1	17*	10
CCC(C)n1cnc2c(=O)oc3ccccc3c21 (stereo not given)	-6	2	1	2	114*	21
CN1c2ccc(-c3ccccc3)cc2[C@@H]2[C@@H](CCN2C(=O)c2ccc3c(c2)OCO3)[C@@H]1CO	nt	-1	nt	nt	nt	nt
CC(C)CC#Cc1cnc2c(c1)C(=O)N([C@@H](C)CO)C[C@@H](C)[C@@H](CN(C)C(=O)Cc1ccncc1)O2	nt	1	nt	13	nt	nt
CCCCN(C)CCNC(=O)c1ccc2c(c1)NC(=O)C(N1CCCCC1)S2 (stereo not given)	2	nt	-3	0	17*	0
O=[N+]([O-])c1ccc(/C=C/c2ccc3cccc(O)c3n2)cc1	-2	-1	-2	-5	i	nt
Cn1c(SCc2cnc(-c3ccccc3)s2)nnc1C1COc2ccccc2O1 (stereo not given)	17	nt	-1	0	27*	31
Cc1ccc(S(=O)(=O)N2C[C@@H](O)COC[C@@H]3O[C@H](CC(=O)NCCN4CCCCC4)CC[C@H]32)cc1	nt	0	nt	1	nt	nt
COc1cc(C(C)=O)ccc1OCC(=O)Nc1cc(Cl)ccc1-n1cncn1	2	-1	-1	-1	19	0
C[C@H](NC(=O)C[C@@H]1C[C@H]2c3cc(NS(=O)(=O)c4ccc(F)cc4)ccc3O[C@H]2[C@H](CO)O1)c1ccccc1	nt	-1	nt	0	nt	nt
CC(C)CC(=O)N1CCN(Cc2ccc(Cl)cc2)CC1	8	1	-2	3	i	nt
CO[C@@H]1CN(C)C(=O)c2cc(NC(C)=O)ccc2OC[C@H](C)N(C(=O)c2ccc(F)cc2)C[C@H]1C	nt	0	nt	0	nt	nt
CC(C)Oc1ccc(C(=O)Nc2cc(S(=O)(=O)N3CCOCC3)ccc2N2CCOCC2)cc1	2	1	-4	1	2	0
Cc1ccc2nc(NCCc3ccccc3)c3nncn3c2c1	6	-1	0	-2	111*	1
COc1ccc(COC[C@]23Oc4ccccc4[C@H]([C@H]2COC(=O)c2ccc([N+](=O)[O-])cc2)N(C(=O)CC(C)=O)C(=O)N3C)cc1	nt	0	nt	nt	nt	nt
O=C(C[C@H]1C[C@H]2c3cc(NC(=O)C4CCOCC4)ccc3O[C@H]2[C@H](CO)O1)NC1CCCCC1	nt	-2	nt	-1	nt	nt
C[C@@H]1CCCCO[C@@H](CN(C)C(=O)CCCN(C)C)[C@H](C)CN([C@H](C)CO)C(=O)c2cc(NC(=O)Nc3ccc(C(F)(F)F)cc3)ccc2O1	nt	nt	nt	3	nt	nt
CC(=O)c1ccc(S(=O)(=O)Nc2cccc(-c3ccc4nncn4n3)c2)cc1	-7	nt	-4	0	23*	0
CCCCNC(=O)COC(=O)c1ccc(N(C)C)cc1	4	-1	-1	nt	170*	359
CCOC(=O)c1c(NC(=O)c2cccs2)sc(C)c1CC	10	nt	1	-1	114*	1
OC[C@H]1[C@H](c2ccc(C#Cc3ccccc3)cc2)[C@@H]2CN(Cc3cncnc3)CCCCN12	nt	nt	nt	0	nt	nt
Cc1cccc(-c2ccc3c(c2)C2CC3CCN2C)c1 (stereo not given)	6	2	0	3	0	nt
